Measured values taken from PubChem BioAssay (EPA / NIEHS).
Activity calls are given as the source filed them. The calls were made as follows: active = hit-call score of the fitted dose curve at least 0.9, where 1 is the maximum; inactive = score below 0.9.

Each molecule was assayed against Hepatocyte nuclear factor 3-beta (Homo sapiens) (UniProt Q9Y261) (assay: ATG_FoxA2_CIS: Attagene CIS-FACTORIAL HepG2 Assay for human Forkhead box A2 (FOXA2) (AID 2282942)). Settings: HepG2 cis-reporter transcription factor activity, 24 h; actives raise or lower the signal.
Chain of Hepatocyte nuclear factor 3-beta (Homo sapiens) (Q9Y261 whole entry, looked up): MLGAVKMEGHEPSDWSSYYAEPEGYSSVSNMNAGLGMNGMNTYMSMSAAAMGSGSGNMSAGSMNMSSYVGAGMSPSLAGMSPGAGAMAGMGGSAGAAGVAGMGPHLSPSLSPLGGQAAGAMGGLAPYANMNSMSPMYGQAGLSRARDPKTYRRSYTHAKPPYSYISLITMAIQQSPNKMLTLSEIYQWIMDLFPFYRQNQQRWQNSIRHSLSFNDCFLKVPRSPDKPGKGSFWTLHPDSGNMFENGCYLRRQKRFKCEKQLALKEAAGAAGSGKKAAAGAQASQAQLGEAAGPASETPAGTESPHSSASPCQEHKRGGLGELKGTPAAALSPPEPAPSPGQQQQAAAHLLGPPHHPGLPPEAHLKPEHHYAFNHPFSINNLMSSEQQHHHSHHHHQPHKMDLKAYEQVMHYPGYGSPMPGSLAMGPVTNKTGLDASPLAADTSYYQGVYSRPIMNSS
Method: ATG_CIS is a cell-based, multiplexed-readout assay that uses HepG2, a human liver cell line, with measurements taken at 24 hours after chemical dosing in a 24-well plate.ATG_FoxA2_CIS is one of 52 assay component(s) measured or calculated from the ATG_CIS assay. It is designed to make measurements of mRNA induction, a form of inducible reporter, as detected with fluorescence intensity signals by Reverse transcription polymerase chain reaction (RT-PCR) and Capillary electrophoresis technology.Data from the assay component ATG_FoxA2_CIS was analyzed into 1 assay endpoint. This assay endpoint, ATG_FoxA2_CIS, was analyzed with bidirectional fitting relative to DMSO as the negative control and baseline of activity. Using a type of inducible reporter, measures of mRNA for gain or loss-of-signal activity can be used to understand the reporter gene at the transcription factor-level as they relate to the gene FOXA2. Furthermore, this assay endpoint can be referred to as a primary readout, because this assay has produced multiple assay endpoints where this one serves a reporter gene function. To generalize the intended target to other relatable targets, this assay endpoint is annotated to the dna binding intended target family, where the subfamily is forkhead box protein.
Human liver HepG2 cells are transiently transfected with multiple reporter transcription units (MRTUs) in 6-well plates using FuGene 6 reagent (Roche; 3 ml FuGene/1 mg DNA). The MRTU constructs are regulated by a cis-regulating element (promoter). […] A major difference between the CIS and TRANS system is that in CIS activities of endogenous TFs are measured, whereas the TRANS assay evaluates changes in activities of exogenous, chimeric NR-Gal4 proteins. […] At the end of 24 hour incubation, total RNA was isolated using TriZol reagent (Invitrogen). The isolated RNA is then reverse-transcribed using oligo(dT) primer and Mo-MLV reverse transcriptase (Invitrogen) with DNAse I (Ambion) treatment for 30 min. The one-tenth of the produced cDNA was amplified by PCR using Taq DNA polymerase (Invitrogen) and two reporter sequence-specific primers. The PCR products were fluorescently labeled by primer extension with 6-arboxyfluorescein (6-FAM) 5'-labeled reporter sequence-specific primer (2 min at 95 C, 20 s at 68 C and 10 min at 72 C) and these products were digested with 5U of HpaI (New England Biolabs) for 2h at 37 C. The fragments were purified using Qiaquick PCR columns (Qiagen), analyzed on an ABI 3130xL genetic analyzer (Applied Biosystems) with peak positions identified by using a set of X-rhodamine (ROX)-labeled MapMarker1000 molecular weight standards (BioVentures). The raw capillary electrophoresis data was processed using Attagraph software (Attagene).

| SMILES | outcome | AC50 |
| --- | --- | --- |
| CCCC(=O)OCc1ccccc1 | inactive | – |
| CCO[Si](CCCN=C=O)(OCC)OCC | inactive | – |
| O=Nc1ccc(O)cc1 | inactive | – |
| COc1ccc2nc(N)sc2c1 | inactive | – |
| CCCCCc1ccc(Cl)cc1 | inactive | – |
| C=C[Si](OC(C)=O)(OC(C)=O)OC(C)=O | inactive | – |
| CC1=CC[C@H](C(C)C)C=C1 | inactive | – |
| O=C(Oc1ccccc1)c1ccc2ccccc2c1O | inactive | – |
| CC1=Nc2ccc3ccccc3c2C1(C)C | inactive | – |
| CCCCCCCCCCCCCOP(=O)(O)O | inactive | – |
| Nc1ncn([C@@H]2O[C@H](CO)[C@@H](O)[C@H]2O)c(=O)n1 | inactive | – |
| CC1(C)O[C@@H]2C[C@H]3[C@@H]4C[C@H](F)C5=CC(=O)CC[C@]5(C)[C@H]4[C@@H](O)C[C@]3(C)[C@]2(C(=O)CO)O1 | inactive | – |
| COCCCOCCCOC | inactive | – |
| O=[N+]([O-])C1(Br)COCOC1 | inactive | – |
| NNC(=O)c1cccc(C(=O)NN)c1 | inactive | – |
| CCCCCCCCCCCSCC(=O)O | inactive | – |
| O=C(/C=C/C=C/c1ccc2c(c1)OCO2)N1CCCCC1 | inactive | – |
| N#CCc1ccc(Cl)cc1Cl | inactive | – |
| C=CCOc1c(Br)cc(Br)cc1Br | inactive | – |
| CC(C)CCCCCOC(=O)CCS | inactive | – |

| SMILES | outcome | AC50 |
| --- | --- | --- |
| CCOc1nc(F)cc2nc(S(=O)(=O)Nc3c(Cl)cccc3C(=O)OC)nn12 | inactive | – |
| N#[N+]c1ccc2c(S(=O)(=O)[O-])cccc2c1O | inactive | – |
| C=CC(=O)OCC(Br)CBr (stereo not given) | – | 131 µM (active) |
| CCCCC/C=C\C/C=C\CCCCCCCC(=O)OC | inactive | – |
| C=CC=CC=CCCCCC | inactive | – |
| Cc1cccc(OCCOc2cccc(C)c2)c1 | inactive | – |
| CCC(Cc1ccccc1)(C(=O)c1ccc(N2CCOCC2)cc1)N(C)C (stereo not given) | inactive | – |
| O=C(O)Cc1c(Cl)ccc(Cl)c1Cl | inactive | – |
| CC(C)(C)C(=O)CCc1ccc(Cl)cc1 | inactive | – |
| CCc1c(C(=O)O)c(=O)cnn1-c1ccc(Cl)cc1 | inactive | – |
| Cc1ccc(N)c([N+](=O)[O-])c1 | inactive | – |
| Cc1ccc(C2OC[C@@H]3OC(c4ccc(C)cc4)O[C@H]([C@H](O)CO)[C@@H]3O2)cc1 (stereo not given in full) | inactive | – |
| CC1=NC(C)OC1C (stereo not given) | inactive | – |
| OCCCS | inactive | – |
| CC(C)COC(=O)C=Cc1ccccc1 | inactive | – |
| CCCCCCCCCCCCCCCCCC#N | inactive | – |
| Nc1cccc(C(F)(F)F)c1 | inactive | – |
| CN(C)c1ccc(N=Nc2ccccc2C(=O)O)cc1 | inactive | – |
| FC(F)=C(F)OC(F)(F)C(F)(F)C(F)(F)F | inactive | – |
| CCCCCCOc1cc(C)c(O)c(C)c1C | inactive | – |
